Bioassay records: PubChem BioAssay, Broad Institute
aSyn UTR act: Activators via SNCA 5'UTR binding, MLPCN. alpha-synuclein 5'UTR reporter, activators screen. activity score, % (tested at 7.5 µM), hits read low. actives 7.1% (n = 300,000). AID 1814, 2009; in the data active means activity score below about -60%
Numbers without * were called inactive. Only a sample is shown.

SMILES | aSyn UTR act
O=C(NC1CC1)c1cccc(Nc2ccc(-c3ccc4c(c3)OCCO4)nn2)c1 | -145*
O=C(CSc1nnc(-c2cccnc2)o1)Nc1ccccn1 | -147*
O=C(Nc1ccc(N2CCCC2)cc1)c1ccc2ccccc2c1 | -143*
CCc1ccc(/C=N/NC(=O)c2c[nH]c3ccccc23)s1 | -132*
O=[N+]([O-])c1ccc(O)c(/C=N/Nc2ccccn2)c1 | 95
O=c1c2ccccc2nnn1COc1cccc2ccccc12 | -147*
CC(=O)Nc1ccc(SCC(=O)c2cc(C)n(Cc3cccs3)c2C)cc1 | 68
Cc1ccc(OCc2ccc(-c3ccccc3)cc2)c([N+](=O)[O-])n1 | -84*
Oc1c(N=Nc2ccccn2)ccc2ccccc12 | 74
Nc1[nH]ncc1N=Nc1ccc(Cl)cc1 | -89*
Cc1c(C(=O)NCc2ccco2)sc2nc(-c3ccccc3)cn12 | -83*
COCCN(C(=O)c1ccccc1F)c1nnc(-c2ccc(OC)cc2)s1 | -73*
COC(=O)c1c(C)[nH]c(O)c1C=Nc1ccc(C(C)C)cc1 | -71*
O=c1c2c(nc3c(-c4ccc(Cl)cc4)c[nH]n13)CCCC2 | 66
O=C(c1cnn(-c2ccccc2)c1)c1cc(F)ccc1O | -163*
CSc1ncccc1C(=O)OCc1ccccc1F | -62*
CCCc1nn(C)c(C(=O)Nc2ccc(Cl)cc2)c1Cl | -79*
O=C(Nc1ccc(N2CCOCC2)nc1)c1cccs1 | -104*
O=C(CN1C(=O)c2ccccc2S1(=O)=O)c1ccc(OC(F)F)cc1 | 86
CCC(C)C(=O)N1CCCC(c2nc(-c3cccs3)no2)C1 (configuration not stated) | -126*
CCc1ccc(C(=O)Nc2cc3c(cc2Cl)OCCCO3)cc1 | -172*
COc1ccccc1CC(=O)NCc1csc(-c2cccs2)n1 | -117*
O=[N+]([O-])c1ccc(C(O)CSC(=S)N2CCCCC2)cc1 (configuration not stated) | -181*
Fc1ccc(CSc2nnc(-c3ccccn3)o2)cc1 | -196*
Fc1ccc2nc(Nc3ccccc3)sc2c1 | -172*
SMILES | aSyn UTR act
O=[N+]([O-])c1cc2c(cc1/C=N/Nc1nc(Nc3ccccc3)nc(N3CCCCC3)n1)OCO2 | -63*
O=C(Nc1ccc(Cl)c(Cl)c1)N1CCCCCC1 | -140*
COCCCNC(=S)N/N=C/c1ccc(N(C)C)cc1 | -112*
Cc1cc(C)c(S(C)(=O)=O)c(S(=O)(=O)c2ccc(Cl)cc2)n1 | -87*
O=C(Nc1ccon1)c1ccc2c(c1)OCO2 | -76*
CCc1ccc(C(=O)Nn2cnc3ccccc3c2=O)cc1 | -150*
C=CCNc1ncnc2c1cnn2-c1cccc(C)c1 | -133*
CCOc1ccc(Nc2nc(N)nc(CCl)n2)cc1 | 96
COc1ccc2nc(NC(=O)CSc3nnc(C)s3)sc2c1 | -78*
O=C(COc1ccccc1)Nc1ccccc1Cl | -165*
c1ccc(-c2nc(-c3ccco3)cs2)nc1 | -183*
Cc1ccc(NC2=C/C(=N/S(=O)(=O)c3cccs3)c3ccccc3C2=O)cc1C | -155*
Cc1cccc(/C=N/N2CCN(c3ccccc3)CC2)c1 | -140*
O=c1nc(/C=C/c2ccc(-c3ccc(F)cc3)o2)cc(C(F)(F)F)[nH]1 | -62*
O=C(Oc1ccc2ccc(O)cc2c1)c1ccccc1Cl | -128*
CC(=O)c1cccc(NC(=O)c2noc3c2CCc2ccccc2-3)c1 | -168*
CCC1CCCCN1C(=O)c1ccc(OC2CCN(C(=O)CCOC)CC2)cc1 (configuration not stated) | -82*
O=C(NC(=S)Nc1ccccc1O)c1ccccc1Cl | -127*
C=CCN(c1ccccc1OC)S(=O)(=O)c1ccc(Cl)c(C(=O)Nc2ccc(N3CCOCC3)cc2)c1 | 89
c1ccc(-n2cnc3cc(NCc4ccco4)ccc32)cc1 | -161*
C=CCNC(=S)N/N=C/c1ccc(-c2ccc(OC)cc2)o1 | -62*
Cc1c(C(=O)NCC(C)C)sc2nc(-c3ccc(F)cc3)cn12 | -128*
Cc1ccc2nc(-c3ccc(SCC(=O)Nc4nnc(C)s4)nc3)[nH]c2c1 | -94*
O=C(c1cccc([N+](=O)[O-])c1)n1nc(-c2ccccc2)nc1NCc1ccccc1 | -68*
NC(=O)c1ccc(-c2ncc(-c3ccccc3)o2)cc1 | -68*
SMILES | aSyn UTR act
O=C(Nc1ccc2c(c1)OCO2)Nc1ccc(Cl)cc1Cl | -112*
COc1cc(/C=C2/C(=N)N3OC(C)=CC3=NC2=O)ccc1OCCOc1ccc(C)cc1 | -75*
CC(C)(C)C1CCC(C(=O)Nc2nccs2)CC1 (configuration not stated) | -102*
O=C(Nc1ccc(F)c(Cl)c1)c1ccc2c(=O)n3c(nc2c1)CCCCC3 | -166*
Cc1cc(C)nc(NC(=S)Nc2ccc(F)cc2F)c1 | -62*
O=C(COc1ccccc1)N1CCc2ccccc21 | -167*
Cc1cc(/C=C2\SC(=S)NC2=O)c(C)n1-c1ccccc1 | -163*
CCn1c(SCc2nc3ccccc3[nH]2)nnc1-c1cnccn1 | -90*
CC(Sc1nnc(NC2CCCCC2)s1)C(=O)Nc1ccc2c(c1)C(=O)c1ccccc1C2=O (configuration not stated) | -79*
Cc1ccc(NC(=O)Nc2ccc3c(c2)OCO3)cc1F | -109*
COc1ccc(C2=NN(C(C#N)c3ccc(OC)cc3)C(c3ccccc3)C2)cc1 (configuration not stated) | -250*
Cc1ccc2c(c1)sc(=NC(=O)c1cccs1)n2C | 85
COC(=O)Nc1nc(-c2ccccc2)c(C(=O)c2ccc(Cl)cc2)s1 | 94
Cc1ccc(N=C2NC(=O)S/C2=C\c2ccco2)cc1 | -63*
CCC1CC(C(=O)Nc2ccccc2)C(=O)O1 (configuration not stated) | -64*
COc1ccc2c(c1OC)C(=O)N(c1ccccn1)C2 | -122*
CC(C)(C)C(=O)Nc1ccc(-c2csnn2)cc1 | -74*
Cc1cccc(NC(=O)C2COc3ccccc3O2)n1 (configuration not stated) | -71*
c1ccc(-c2cc(-c3ccccc3)on2)cc1 | -152*
O=C(c1ccccc1)N1CCN(CC#Cc2ccccc2)CC1 | -66*
O=C(Nc1ccccc1)N1CCCC2CCCCC21 (configuration not stated) | -125*
O=C(N/N=C/c1cnc2ccccc2n1)c1cccc(F)c1 | -120*
COc1ccccc1N1C(=O)S/C(=C\c2ccc(C)s2)C1=O | -135*
CN(C)/C=C/C(=O)c1ccc(-n2cccc2)cc1 | -88*
O=C(Nc1cccnc1)c1ccc(CSc2ccccc2)cc1 | -115*
SMILES | aSyn UTR act
CC(=O)Oc1ccc2occ(C(=O)c3ccccc3)c2c1 | -134*
C/C(=C\c1ccccc1)C(=O)Nc1nc2ccc([N+](=O)[O-])cc2s1 | -79*
Cn1c(SCc2ccc3c(c2)OCO3)nnc1-c1ccccc1 | -80*
CC1CCc2c(sc3ncnc(NS(=O)(=O)c4cccs4)c23)C1 (configuration not stated) | -101*
FC(F)(F)c1nc2ccccc2n2c(-c3ccc(Cl)cc3)nnc12 | 108
Cc1nc2nc(-c3ccccc3)nn2c(C)c1C | -105*
